Measurements taken from PubChem BioAssay AID1159580 (chemical genetic matrix, 2015).
Among all 5,500 compounds or so, about 2,000 (36%) were called active. Not shown: some 18% with an inconclusive outcome. Cut-off read from the data, not from the text of the source: active = normalized growth mostly below about 0.91 (no sharp cut-off); inconclusive = no clear call, values can overlap the other calls; inactive = mostly above about 0.92. The list shows a part of the results.

Assay: chemical genetic growth profiling, strain panel (AID 1159580);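 note: tested at 20 µM; growth read once vehicle control cultures reached saturation at 30 °C; 1 = growth at the plate median or of vehicle wells; lower values mean less growth of the strain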
Settings: S. cerevisiae deletion strains, growth OD

Measured: normalized growth

N#CC(C#N)=NNc1ccc(-n2ccc(C(F)(F)F)n2)cc1
inactive: locus YBR136W, strain MEC1, stronger effect = lower value 0.905 | locus YBR160W, strain CDC28, stronger effect = lower value 0.902 | locus YDL017W, strain CDC7, stronger effect = lower value 0.926 | locus YDL028C, strain MPS1, stronger effect = lower value 0.923 | locus YDL108W, strain KIN28, stronger effect = lower value 0.907 | locus YDR226W, strain ADK1, stronger effect = lower value 0.917 | locus YFR003C, strain YPI1, stronger effect = lower value 0.927 | locus YFR028C, strain CDC14, stronger effect = lower value 0.899 | locus YHR205W, strain SCH9, stronger effect = lower value 0.595 | locus YIL147C, strain SLN1, stronger effect = lower value 0.928 | locus YJL128C, strain PBS2, stronger effect = lower value 0.915 | locus YNL006W, strain LST8, stronger effect = lower value 0.914 | locus YOR329C, strain SCD5, stronger effect = lower value 0.924 | locus YPR106W, strain ISR1, stronger effect = lower value 0.902 | locus YPR111W, strain DBF20, stronger effect = lower value 0.878
active: locus YAR019C, strain CDC15, stronger effect = lower value 0.871 | locus YBL105C, strain PKC1, stronger effect = lower value 0.899 | locus YBR135W, strain CKS1, stronger effect = lower value 0.893 | locus YDL101C, strain DUN1, stronger effect = lower value 0.88 | locus YDL132W, strain cdc53, stronger effect = lower value 0.76 | locus YDL214C, strain PRR2, stronger effect = lower value 0.348 | locus YDR052C, strain DBF4, stronger effect = lower value 0.876 | locus YDR054C, strain cdc34, stronger effect = lower value 0.607 | locus YDR477W, strain SNF1, stronger effect = lower value 0.368 | locus YER123W, strain YCK3, stronger effect = lower value 0.208 | locus YER133W, strain GLC7, stronger effect = lower value 0.422 | locus YFL009W, strain cdc4, stronger effect = lower value 0.876 | locus YFL029C, strain CAK1, stronger effect = lower value 0.853 | locus YFR019W, strain FAB1, stronger effect = lower value 0.199 | locus YGR040W, strain KSS1, stronger effect = lower value 0.48 | locus YGR052W, strain FMP48, stronger effect = lower value 0.31 | locus YGR092W, strain DBF2, stronger effect = lower value 0.176 | locus YHR030C, strain SLT2, stronger effect = lower value 0.131 | locus YHR079C, strain IRE1, stronger effect = lower value 0.175 | locus YHR082C, strain KSP1, stronger effect = lower value 0.271 | locus YJL095W, strain BCK1, stronger effect = lower value 0.204 | locus YJL157C, strain FAR1, stronger effect = lower value 0.329 | locus YJR016C, strain ILV3, stronger effect = lower value 0.895 | locus YJR066W, strain TOR1 (second series), stronger effect = lower value 0.225 | locus YJR066W, strain TOR1, stronger effect = lower value 0.201 | locus YKL048C, strain ELM1, stronger effect = lower value 0.321 | locus YKL067W, strain YNK1, stronger effect = lower value 0.403 | locus YKL101W, strain HSL1, stronger effect = lower value 0.349 | locus YKL193C, strain SDS22, stronger effect = lower value 0.875 | locus YKL203C, strain TOR2, stronger effect = lower value 0.283 | locus YLR113W, strain HOG1, stronger effect = lower value 0.207 | locus YLR133W, strain CKI1, stronger effect = lower value 0.383 | locus YLR403W, strain SFP1, stronger effect = lower value 0.448 | locus YML070W, strain DAK1, stronger effect = lower value 0.229 | locus YMR001C, strain CDC5, stronger effect = lower value 0.883 | locus YMR205C, strain PFK2 (second series), stronger effect = lower value 0.433 | locus YMR277W, strain FCP1, stronger effect = lower value 0.865 | locus YNL020C, strain ARK1, stronger effect = lower value 0.349 | locus YNL161W, strain CBK1, stronger effect = lower value 0.884 | locus YNL183C, strain NPR1, stronger effect = lower value 0.292 | locus YNL207W, strain RIO2, stronger effect = lower value 0.875 | locus YNL222W, strain SSU72, stronger effect = lower value 0.861 | locus YNL307C, strain MCK1 (second series), stronger effect = lower value 0.379 | locus YOL078W, strain AVO1, stronger effect = lower value 0.739 | locus YOL136C, strain PFK27, stronger effect = lower value 0.202 | locus YOR061W, strain CKA2, stronger effect = lower value 0.568 | locus YOR119C, strain RIO1, stronger effect = lower value 0.419 | locus YOR231W, strain MKK1, stronger effect = lower value 0.156 | locus YPL031C, strain PHO85, stronger effect = lower value 0.273 | locus YPL153C, strain RAD53, stronger effect = lower value 0.157 | locus YPL204W, strain HRR25, stronger effect = lower value 0.183 | locus YPL209C, strain IPL1, stronger effect = lower value 0.897 | locus YPL256C, strain CLN2, stronger effect = lower value 0.178 | locus YPR025C, strain CCL1, stronger effect = lower value 0.89 | strain NNK1, stronger effect = lower value 0.866 | strain TSCII, stronger effect = lower value 0.861
